Experimental data taken from PubChem BioAssay AID1159580 (chemical genetic matrix, 2015).
Among all 5,500 compounds or so, about 2,000 (36%) were called active. Not shown: some 18% with an inconclusive outcome. Rule as the data show it: active = normalized growth mostly below about 0.91 (no sharp cut-off); inconclusive = no clear call, values can overlap the other calls; inactive = mostly above about 0.92. The list shows a part of the results.

Test: chemical genetic growth profiling, strain panel (AID 1159580);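 also: tested at 20 µM; growth read once vehicle control cultures reached saturation at 30 °C; 1 = growth at the plate median or of vehicle wells; lower values mean less growth of the strain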
Conditions: growth OD

Measured: normalized growth

COP(N)(=O)SC (configuration not stated)
inactive: S. cerevisiae deletion strains, locus YJR075W, strain HOC1, stronger effect = lower value 1.01 | S. cerevisiae deletion strains, locus YKL009W, strain mrt4, stronger effect = lower value 1 | S. cerevisiae deletion strains, locus YKL068W, stronger effect = lower value 0.999 | S. cerevisiae deletion strains, locus YKL085W, strain MDH1 (second series), stronger effect = lower value 1 | S. cerevisiae deletion strains, locus YKL085W, strain MDH1, stronger effect = lower value 1 | S. cerevisiae deletion strains, locus YKL160W, strain elf1, stronger effect = lower value 0.995 | S. cerevisiae deletion strains, locus YKL190W, strain CNB1, stronger effect = lower value 1 | S. cerevisiae deletion strains, locus YKR001C, strain vps1, stronger effect = lower value 1.03 | S. cerevisiae deletion strains, locus YKR026C, strain gcn3, stronger effect = lower value 0.995 | S. cerevisiae deletion strains, locus YKR091W, strain srl3, stronger effect = lower value 1 | S. cerevisiae deletion strains, locus YLL001W, strain dnm1, stronger effect = lower value 0.981 | S. cerevisiae deletion strains, locus YLL026W, stronger effect = lower value 0.996 | S. cerevisiae deletion strains, locus YLL041C, strain sdh2, stronger effect = lower value 1 | S. cerevisiae deletion strains, locus YLR027C, strain aat2, stronger effect = lower value 0.999 | S. cerevisiae deletion strains, locus YLR039C, strain RIC1, stronger effect = lower value 1.04 | S. cerevisiae deletion strains, locus YLR058C, strain SHM2, stronger effect = lower value 1.01 | S. cerevisiae deletion strains, locus YLR102C, strain apc9, stronger effect = lower value 1.02 | S. cerevisiae deletion strains, locus YLR113W, strain HOG1, stronger effect = lower value 0.963 | S. cerevisiae deletion strains, locus YLR221C, strain rsa3, stronger effect = lower value 0.991 | S. cerevisiae deletion strains, locus YLR258W, strain gsy2, stronger effect = lower value 1.01 | S. cerevisiae deletion strains, locus YLR262C, strain YPT6 (second series), stronger effect = lower value 1.01 | S. cerevisiae deletion strains, locus YLR262C, strain YPT6, stronger effect = lower value 1.02 | S. cerevisiae deletion strains, locus YLR268W, strain sec22, stronger effect = lower value 1.01 | S. cerevisiae deletion strains, locus YLR320W, strain mms22, stronger effect = lower value 1.01 | S. cerevisiae deletion strains, locus YLR330W, strain CHS5, stronger effect = lower value 1 | S. cerevisiae deletion strains, locus YLR342W, strain FKS1 (second series), stronger effect = lower value 1.03 | S. cerevisiae deletion strains, locus YLR342W, strain FKS1, stronger effect = lower value 1.01 | S. cerevisiae deletion strains, locus YLR357W, strain rsc2, stronger effect = lower value 1.02 | S. cerevisiae deletion strains, locus YLR370C, strain arc18, stronger effect = lower value 1.01 | S. cerevisiae deletion strains, locus YLR371W, strain rom2, stronger effect = lower value 1.02 | S. cerevisiae deletion strains, locus YLR384C, strain iki3, stronger effect = lower value 1 | S. cerevisiae deletion strains, locus YLR418C, strain cdc73, stronger effect = lower value 1.01 | S. cerevisiae deletion strains, locus YML016C, strain PPZ1, stronger effect = lower value 0.992 | S. cerevisiae deletion strains, locus YML032C, strain rad52, stronger effect = lower value 1.03 | S. cerevisiae deletion strains, locus YML120C, strain ndi1, stronger effect = lower value 1 | S. cerevisiae deletion strains, locus YML124C, strain tub3, stronger effect = lower value 1.01 | S. cerevisiae deletion strains, locus YMR058W, strain fet3, stronger effect = lower value 1.01 | S. cerevisiae deletion strains, locus YMR078C, strain ctf18, stronger effect = lower value 1.02 | S. cerevisiae deletion strains, locus YMR125W, strain sto1, stronger effect = lower value 1.01 | S. cerevisiae deletion strains, locus YMR129W, stronger effect = lower value 0.992 | S. cerevisiae deletion strains, locus YMR205C, strain PFK2, stronger effect = lower value 1.02 | S. cerevisiae deletion strains, locus YMR223W, strain ubp8, stronger effect = lower value 1.02 | S. cerevisiae deletion strains, locus YMR231W, strain pep5, stronger effect = lower value 1.01 | S. cerevisiae deletion strains, locus YMR263W, strain SAP30, stronger effect = lower value 0.994 | S. cerevisiae deletion strains, locus YMR307W, strain GAS1, stronger effect = lower value 1.02 | S. cerevisiae deletion strains, locus YNL067W, strain RPL9B, stronger effect = lower value 0.99 | S. cerevisiae deletion strains, locus YNL071W, strain lat1, stronger effect = lower value 1 | S. cerevisiae deletion strains, locus YNL128W, strain TEP1, stronger effect = lower value 0.991 | S. cerevisiae deletion strains, locus YNL153C, strain GIM3, stronger effect = lower value 0.996 | S. cerevisiae deletion strains, locus YNL183C, strain NPR1, stronger effect = lower value 0.985 | S. cerevisiae deletion strains, locus YNL209W, strain ssb2, stronger effect = lower value 1 | S. cerevisiae deletion strains, locus YNL233W, strain BNI4, stronger effect = lower value 0.992 | S. cerevisiae deletion strains, locus YNL248C, strain rpa49, stronger effect = lower value 0.969 | S. cerevisiae deletion strains, locus YNL250W, strain rad50, stronger effect = lower value 1.01 | S. cerevisiae deletion strains, locus YNL271C, strain bni1, stronger effect = lower value 1.01 | S. cerevisiae deletion strains, locus YNL298W, strain CLA4, stronger effect = lower value 1.02 | S. cerevisiae deletion strains, locus YNL307C, strain MCK1, stronger effect = lower value 1.03 | S. cerevisiae deletion strains, locus YNL322C, strain KRE1 (second series), stronger effect = lower value 1 | S. cerevisiae deletion strains, locus YNL322C, strain KRE1, stronger effect = lower value 0.999 | S. cerevisiae deletion strains, locus YNR049C, strain mso1, stronger effect = lower value 0.996 | S. cerevisiae deletion strains, locus YNR052C, strain pop2, stronger effect = lower value 1.02 | S. cerevisiae deletion strains, locus YOL006C, strain TOP1, stronger effect = lower value 1.03 | S. cerevisiae deletion strains, locus YOL012C, strain htz1 0.95 | S. cerevisiae deletion strains, locus YOL147C, strain pex11, stronger effect = lower value 1.02 | S. cerevisiae deletion strains, locus YOR001W, strain rrp6, stronger effect = lower value 0.979 | S. cerevisiae deletion strains, locus YOR061W, strain CKA2, stronger effect = lower value 0.994 | S. cerevisiae deletion strains, locus YOR069W, strain VPS5, stronger effect = lower value 1 | S. cerevisiae deletion strains, locus YOR070C, strain gyp1, stronger effect = lower value 1.01 | S. cerevisiae deletion strains, locus YOR080W, strain dia2, stronger effect = lower value 1 | S. cerevisiae deletion strains, locus YOR083W, strain WHI5, stronger effect = lower value 0.999 | S. cerevisiae deletion strains, locus YOR106W, strain vam3, stronger effect = lower value 0.993 | S. cerevisiae deletion strains, locus YOR136W, strain idh2, stronger effect = lower value 1.01 | S. cerevisiae deletion strains, locus YOR144C, strain elg1, stronger effect = lower value 1.01 | S. cerevisiae deletion strains, locus YOR184W, strain ser1, stronger effect = lower value 1.03 | S. cerevisiae deletion strains, locus YOR231W, strain MKK1, stronger effect = lower value 1.05 | S. cerevisiae deletion strains, locus YOR265W, strain rbl2, stronger effect = lower value 1.01 | S. cerevisiae deletion strains, locus YOR270C, strain vph1, stronger effect = lower value 0.987 | S. cerevisiae deletion strains, locus YOR290C, strain snf2, stronger effect = lower value 1 | S. cerevisiae deletion strains, locus YOR316C, strain cot1, stronger effect = lower value 1.01 | S. cerevisiae deletion strains, locus YPL051W, strain arl3, stronger effect = lower value 1 | S. cerevisiae deletion strains, locus YPL055C, strain LGE1, stronger effect = lower value 0.984 | S. cerevisiae deletion strains, locus YPL078C, strain atp4, stronger effect = lower value 0.986 | S. cerevisiae deletion strains, locus YPL106C, strain sse1, stronger effect = lower value 1 | S. cerevisiae deletion strains, locus YPL240C, strain hsp82, stronger effect = lower value 1 | S. cerevisiae deletion strains, locus YPL241C, strain CIN2, stronger effect = lower value 0.994 | S. cerevisiae deletion strains, locus YPL256C, strain CLN2, stronger effect = lower value 1.06 | S. cerevisiae deletion strains, locus YPR119W, strain clb2, stronger effect = lower value 1.01 | S. cerevisiae deletion strains, locus YPR141C, strain kar3, stronger effect = lower value 1.01 | S. cerevisiae deletion strains, locus YPR163C, strain tif3, stronger effect = lower value 1.02 | S. cerevisiae deletion strains, locus YPR167C, strain met16, stronger effect = lower value 1.01 | S. cerevisiae deletion strains, strain wtn01, stronger effect = lower value 1.01 | S. cerevisiae strains, strain wild type, stronger effect = lower value 0.996
